This is an account of results in PubChem BioAssay (NCATS).

Each structure is given as a SMILES string. Records with an inconclusive call do not appear. Active and inactive are the calls of the source. The call rests on the fitted dose curve; in most records, active means well fitted curve in the direction sought with a large enough effect; inconclusive means small, poorly fitted or top-dose-only effect, or another doubt; inactive means no such curve, though single readings can be large; an effect the other way counts as inactive or inconclusive.

A short description of experiment [1]: Quantitative High-Throughput drug screen in 47 multiple myeloma cell lines against the NCATS MIPE library collection: EJM_DSMZ cell viability assay (AID 1918926; further: nearly all actives have a fitted effect of over 30% in size). Put shortly:
(§1)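 Viability readout: CellTiter-Glo luminescence following 5 min room-temperature incubation with reagent. Prior exposure: 48 h, 37C, humidified 5% CO2, 500 cells per well.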

A short description of experiment [2]: Quantitative High-Throughput drug screen in 47 multiple myeloma cell lines against the NCATS MIPE library collection: AMO1_DSMZ cell viability assay (AID 1918927; further: nearly all actives have a fitted effect of over 30% in size). A digest of the protocol: as §1
A short description of experiment [3]: Quantitative High-Throughput drug screen in 47 multiple myeloma cell lines against the NCATS MIPE library collection: ARP1_JJKsccF8 cell viability assay (AID 1918928; further: nearly all actives have a fitted effect of over 40% in size). A digest of the protocol:
(§2)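 ATP readout (CellTiter-Glo), 48 h drug incubation, 37 °C/5% CO2, 500 cells per well; normalisation to DMSO (100%) and media-only (0%) controls.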

Experiment [4] is described as follows: Quantitative High-Throughput drug screen in 47 multiple myeloma cell lines against the NCATS MIPE library collection: ARD_JJKsccE7 cell viability assay (AID 1918929). Put shortly:
as §1

Experiment [5] is described as follows: Quantitative High-Throughput drug screen in 47 multiple myeloma cell lines against the NCATS MIPE library collection: Karpas620_DSMZ cell viability assay (AID 1918959). Further: nearly all actives have a fitted effect of over 30% in size. Put shortly:
(§3)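 Primary qHTS used for cherry-picking: cells at 500/well, library compounds for 48 h (37C, 5% CO2), luminescent ATP assay.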

A short description of experiment [6]: Quantitative High-Throughput drug screen in 47 multiple myeloma cell lines against the NCATS MIPE library collection: KMM1_JCRB cell viability assay (AID 1918960). Further: nearly all actives have a fitted effect of over 30% in size.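 On viability (% of DMSO): 100% = DMSO-treated cells and 0% = medium-only wells.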 A digest of the protocol: as §2
The nature of experiment [7]: Quantitative High-Throughput drug screen in 47 multiple myeloma cell lines against the NCATS MIPE library collection: Karpas417_ECACC cell viability assay (AID 1918961). Conditions: Karpas417 myeloma viability, CellTiter-Glo ATP luminescence, 48 h; viability (% of DMSO): at 45.8 µM (top of the series). Put shortly: (§4)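 We plated 500 myeloma cells per well, pinned in MIPE 4.0 compounds, and incubated for 48 hours at 37C. ATP was then quantified with CellTiter-Glo, with DMSO and media-only wells defining 100% and 0%.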

Experiment [8] is described as follows: Quantitative High-Throughput drug screen in 47 multiple myeloma cell lines against the NCATS MIPE library collection: KHM11_PLB cell viability assay (AID 1918962). Further: nearly all actives have a fitted effect of over 35% in size. Put shortly:
as §3

Experiment [9] is described as follows: Quantitative High-Throughput drug screen in 47 multiple myeloma cell lines against the NCATS MIPE library collection: JIM3_ECACC cell viability assay (AID 1918963; further: nearly all actives have a fitted effect of over 35% in size). A digest of the protocol: as §3
Experiment [10] is described as follows: Quantitative High-Throughput drug screen in 47 multiple myeloma cell lines against the NCATS MIPE library collection: JIM1_ECACC cell viability assay (AID 1918964). Put shortly:
as §1

Experiment [11] is described as follows: Quantitative High-Throughput drug screen in 47 multiple myeloma cell lines against the NCATS MIPE library collection: INA6_PLB cell viability assay (AID 1918965; further: nearly all actives have a fitted effect of over 55% in size). Put shortly: as §4
The nature of experiment [12]: Quantitative High-Throughput drug screen in 47 multiple myeloma cell lines against the NCATS MIPE library collection: JJN3_DSMZ cell viability assay (AID 1918966; further: nearly all actives have a fitted effect of over 50% in size). A digest of the protocol: as §1
A short description of experiment [13]: Quantitative High-Throughput drug screen in 47 multiple myeloma cell lines against the NCATS MIPE library collection: H1112_PLB cell viability assay (AID 1918967; further: nearly all actives have a fitted effect of over 30% in size). Put shortly:
as §1

Experiment [14] in a line: Quantitative High-Throughput drug screen in 47 multiple myeloma cell lines against the NCATS MIPE library collection: KMS27_JCRB cell viability assay (AID 1918970). Further: nearly all actives have a fitted effect of over 30% in size. Put shortly:
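CellTiter-Glo luminescence after 48 h drug exposure at 37 °C; 500 cells/well, 1536-well format, pin-tool compound addition; DMSO = 100%, media-only = 0% viability.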

A short description of experiment [15]: Quantitative High-Throughput drug screen in 47 multiple myeloma cell lines against the NCATS MIPE library collection: KMS12BM_JCRB cell viability assay (AID 1918971). Further: nearly all actives have a fitted effect of over 35% in size. A digest of the protocol:
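Myeloma cells (500 per well) were exposed to MIPE 4.0 compounds by pin transfer and incubated 48 hours at 37C, 5% CO2. Viability was read as ATP by CellTiter-Glo luminescence, normalised to DMSO (100%) and media-only (0%) wells.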

A short description of experiment [16]: Quantitative High-Throughput drug screen in 47 multiple myeloma cell lines against the NCATS MIPE library collection: KMS12PE_JCRB cell viability assay (AID 1918972). Further: nearly all actives have a fitted effect of over 30% in size. Put shortly:
as §4

Experiment [17] can be described thus: Quantitative High-Throughput drug screen in 47 multiple myeloma cell lines against the NCATS MIPE library collection: KMS20_JCRB cell viability assay (AID 1918973). Further: nearly all actives have a fitted effect of over 45% in size. A digest of the protocol: as §1
The nature of experiment [18]: Quantitative High-Throughput drug screen in 47 multiple myeloma cell lines against the NCATS MIPE library collection: KMS21BM_JCRB cell viability assay (AID 1918974). Conditions: ATP luminescence, 48 h; viability: at 45.8 µM (top of the series) unless noted. Put shortly: as §1
Experiment [19] is described as follows: Quantitative High-Throughput drug screen in 47 multiple myeloma cell lines against the NCATS MIPE library collection: Delta47_JCRB cell viability assay (AID 1918925; further: nearly all actives have a fitted effect of over 45% in size). A digest of the protocol: as §1
Experiment [20] can be described thus: Quantitative High-Throughput drug screen in 47 multiple myeloma cell lines against the NCATS MIPE library collection: Karpas25_ECACC cell viability assay (AID 1918968; further: nearly all actives have a fitted effect of over 35% in size). Put shortly:
as §1
Potency means the concentration at half of the fitted maximal effect.

For the compound `CNC(=O)c1cc(Oc2ccc(NC(=O)Nc3cc(C(C)(C)C)nn3-c3ccc4ncccc4c3)c(F)c2)ccn1`, the Potency was 6.62 µM (active) in [1]; 7.43 µM (active) in experiment [2]; 8.33 µM (active) in experiment [3]; 9.35 µM (active) in experiment [4]; 23.5 µM (active) in experiment [5]; 16.6 µM (active) in experiment [6]. For the same compound, the Potency was 9.35 µM (active) in experiment [7]; 2.64 µM (active) in experiment [8]; 3.32 µM (active) in experiment [9]; 7.43 µM (active) in [10]; 3.32 µM (active) in [11]; 2.96 µM (active) in experiment [12]. Besides, the Potency in experiment [13] is 4.18 µM (active); in experiment [14], 23.5 µM (active); in experiment [15], 5.9 µM (active); in [16] it was 16.6 µM (active); in experiment [17], 5.9 µM (active); in experiment [18] it was 4.18 µM (active).
Consider `COc1cc(C(=O)N2CCC(N3CCN(C)CC3)CC2)ccc1Nc1ncc2c(n1)N(C)c1ccccc1C(=O)N2C`, for which the Potency in experiment [19] is 2.64 µM (active); in experiment [3] it was 2.35 µM (active); in experiment [4], 1.66 µM (active); in experiment [5], 3.32 µM (active); in [6] it was 1.66 µM (active); in experiment [7], 2.09 µM (active). Also, the Potency is 7.43 µM (active) in [8]; 14.8 µM (active) in [9]; 0.935 µM (active) in [11]; 3.72 µM (active) in [12]; 1.87 µM (active) in experiment [15]; 1.66 µM (active) in [16]. Further, in [17], the Potency is 13.2 µM (active).
With `O=C(O)c1ccc2cc(-c3ccc(O)c(C45CC6CC(CC(C6)C4)C5)c3)ccc2c1`, the Potency in experiment [19] was 5.9 µM (active); in [3], 5.9 µM (active); in [4], 5.26 µM (active); in experiment [5] it was 5.26 µM (active); in experiment [9], 3.72 µM (active); in experiment [10], 0.332 µM (active). Moreover, the Potency in experiment [11] is 0.264 µM (active); in experiment [13], 0.418 µM (active); in [20] it was 1.48 µM (active); in experiment [14], 0.187 µM (active); in experiment [15], 4.69 µM (active); in experiment [16] it was 0.526 µM (active).
Take `CC1COC2(CCN(c3nc(=O)c4cc(C(F)(F)F)cc([N+](=O)[O-])c4s3)CC2)O1` (stereo not drawn): the Potency entry in experiment [19], in experiment [3], in [4], in [5], in experiment [6] and in experiment [9] was “inactive” each time. The Potency result in [10], in [11], in [12], in [13], in experiment [20] and in [15] was “inactive” each time.
For the compound `COc1c(N2C[C@@H]3CCCN[C@H]3C2)c(F)cc2c(=O)c(C(=O)O)cn(C3CC3)c12`, the Potency entry in experiment [19], in [5], in experiment [13] and in [16] was “inactive” throughout. Besides, the values for the Potency in [3], in [14] and in experiment [15] were 37.2 µM (active), 18.7 µM (active) and 14.8 µM (active), respectively.
For `CC(=O)Nc1sc2c(c1-c1nc3ccccc3s1)CNC2`, the Potency in experiment [19] is 16.6 µM (active); in experiment [3], 11.8 µM (active); in experiment [8], 26.4 µM (active); in [9], 18.7 µM (active); in experiment [11], 3.72 µM (active); in [12] it was 16.6 µM (active). The figures for the Potency in [15], in [16] and in experiment [17] were 11.8 µM (active), 20.9 µM (active) and 16.6 µM (active), respectively. Further, the Potency result in [5], in [6] and in [14] was “inactive” each time.
Take `Cc1c(C)n(Cc2ccc(-c3ccccc3C(=O)O)cc2)c2ccc(C(=O)N[C@@H](C)c3ccc([N+](=O)[O-])cc3)cc12`: the Potency in [19] was 23.5 µM (active); in [5], 0.0935 µM (active); in experiment [6] it was 0.935 µM (active); in experiment [7] it was 0.0187 µM (active); in experiment [9], 13.2 µM (active); in experiment [10], 0.0935 µM (active). Also, the Potency in experiment [11] was 18.7 µM (active); in experiment [13], 18.7 µM (active); in experiment [16] it was 0.118 µM (active); in [17], 11.8 µM (active); in experiment [18] it was 0.148 µM (active).
With `COC(=O)[C@]12CCC(C)(C)C[C@@H]1[C@@H]1C(=O)C=C3[C@@]4(C)C=C(C#N)C(=O)C(C)(C)[C@@H]4CC[C@@]3(C)[C@]1(C)CC2`, the Potency was 0.418 µM (active) in [1]; 0.469 µM (active) in experiment [2]; 0.469 µM (active) in experiment [3]; 0.662 µM (active) in experiment [4]; 0.526 µM (active) in experiment [5]; 0.662 µM (active) in experiment [6]. Further, the Potency in experiment [7] was 0.526 µM (active); in experiment [8], 0.469 µM (active); in experiment [9], 0.166 µM (active); in [10], 0.418 µM (active); in [11], 0.059 µM (active); in [13] it was 0.418 µM (active). In addition, the Potency in [20] is 0.209 µM (active); in experiment [14] it was 0.526 µM (active); in [15], 0.526 µM (active); in experiment [16], 0.662 µM (active); in [17] it was 0.296 µM (active); in experiment [18], 0.0743 µM (active).
`CN(C)c1nc(Cc2ccc(NC(=O)c3ccc4ccccc4c3)cc2)nc(Cl)c1CC(=O)O`: the Potency result in [19], in [3], in experiment [4], in [5], in [8] and in [9] was “inactive” throughout. Besides, the Potency entry in experiment [11], in experiment [13], in [20], in experiment [15] and in experiment [17] was “inactive” throughout. Also, the Potency in experiment [14] was 0.0526 µM (active); in [16], 16.6 µM (active).
Turning to `COc1cc2c(Nc3ccc(NC(=O)c4ccccc4)cc3)ncnc2cc1OCCCN1CCOCC1`, the Potency was 8.33 µM (active) in experiment [19]; 20.9 µM (active) in [3]; 6.62 µM (active) in experiment [6]; 8.33 µM (active) in experiment [8]; 11.8 µM (active) in experiment [11]; 23.5 µM (active) in experiment [12]. Moreover, the Potency result in experiment [5] was “inactive”. In experiment [7], the viability (% of DMSO) was 112% (active).
With `CC(C)c1ccccc1Cc1cc(C(=O)Nc2ccc(S(=O)(=O)c3ccccc3C(C)(C)C)cc2)c(O)c(O)c1O`, the Potency in experiment [19] is 7.43 µM (active); in [3], 14.8 µM (active); in experiment [8], 7.43 µM (active); in [9], 4.18 µM (active); in experiment [11], 5.26 µM (active); in experiment [12] it was 14.8 µM (active). Besides, the Potency in experiment [13] is 6.62 µM (active); in experiment [20], 3.72 µM (active); in [15], 3.72 µM (active); in [17], 9.35 µM (active). For the same compound, the Potency result in experiment [4], in [5], in experiment [6] and in experiment [16] was “inactive” throughout.
As to `Cc1ccc(-c2ncn(-c3ccc(Nc4nccc(-c5cccc(N6CCOCC6)c5)n4)cc3)n2)cn1`, the Potency in [19] is 0.105 µM (active); in experiment [3], 0.166 µM (active); in experiment [4] it was 0.105 µM (active); in [5], 0.209 µM (active); in [6], 0.105 µM (active); in [7], 0.0296 µM (active). Also, the Potency in [8] was 0.118 µM (active); in experiment [10] it was 0.0662 µM (active); in experiment [11], 0.0662 µM (active); in experiment [20], 0.0833 µM (active); in experiment [14] it was 0.0469 µM (active); in experiment [15], 0.0833 µM (active). Besides, the Potency in [16] is 0.059 µM (active); in experiment [17] it was 0.0833 µM (active); in experiment [18], 0.0296 µM (active).
